KCNQ2 block – KCNQ2 (rat) channel inhibition. CHO-K1 KCNQ2, FluxOR thallium flux, 20 min; hits give low values. O88943. B-score at 10 µM. hit rate 1.1% among 310,000. AID 2156;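 active = fluorescence ratio B-score at most minus 3 library SDs, with starting brightness B-score within 2 library SDs, cut at about -5.5 in these data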
KCNQ2 enhance – enhances the rat KCNQ2 potassium channel; O88943; CHO-K1 KCNQ2, FluxOR thallium flux fluorescence; hits give high values; B-score at 10 µM; hit rate 0.54% among 310,000;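 active = fluorescence ratio B-score at least 3 SD of library B-scores, with initial fluorescence B-score within 3 of them, cut at about 5.3 in these data; same plate scores as AID 2156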;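 note: B-score of peak minus minimum over baseline fluorescence ratio after K+ and Tl+ stimulus; positive B-score means potentiation of KCNQ2 with more thallium influx and brighter signal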
Kir21 confirm – confirmation of mouse Kir2.1 potassium channel inhibitors; shares compounds with KCNQ2 enhance; Kir2.1-expressing cells, FluxOR thallium flux fluorescence; hits give low values; Tl flux remaining, % of negative control (hits give low values), % at 10 µM; hit rate 41% among 2,300; AID 2032;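 active = Primary-screen hit whose thallium flux fell at least 3 control SD below untreated wells in both duplicates, with normal baseline fluorescence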;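 note: 0% = blank wells without stimulus and 100% = stimulated no-compound controls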
HEK293 Tl flux – parental HEK293 activity in Kir2.1 inhibitor counter-screen. shares compounds with KCNQ2 enhance. parental HEK293 cells, FluxOR thallium flux fluorescence; 0% = unstimulated blank wells. FluxOR signal as % of negative control (100 = no effect), % at 10 µM. hit rate 19% among 2,300;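 active = dye signal at least 3 control SD above or below untreated wells in both duplicates, raw fluorescence within 3, either direction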;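 note: percent is based on the flux ratio of peak minus minimum fluorescence over baseline F0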
CHO-K1 ctr – counter-screen for KCNQ2 potentiators: effect in parental CHO-K1 cells; hit rate 43% among 1,200; shares compounds with KCNQ2 enhance; FluxOR thallium flux fluorescence; zero = vehicle mean+3SD, 100% = vehicle-minus-blank window; activity increase over 3SD of controls, % at 10 µM; AID 2282;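 active = signal rise of at least 3 SD above the untreated control mean, in both duplicate wells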;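 note: counter screen of KCNQ2 potentiator hits so any rise reflects channel-independent effects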
KCNQ1 pot spec – selectivity of KCNQ2 potentiators: effect on human KCNQ1 | shares compounds with KCNQ2 enhance | CHO KCNQ1 stable, FluxOR thallium flux fluorescence; beyond 3SD, as % of vehicle-control signal | activation over 3SD threshold, % at 10 µM | hit rate 28% among 1,200;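 active = fluorescence ratio rise of at least 3 SD of vehicle wells above their mean, in both replicate wells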;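 note: 0% = vehicle mean plus 3 SD and 100% = vehicle minus unstimulated blank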
KCNQ2 pot conf – rat KCNQ2 channel potentiator confirmation; shares compounds with KCNQ2 enhance; hit rate 68% among 1,200; CHO-KCNQ2 cells, FluxOR thallium flux fluorescence; AID 2287; potentiation, less the hit threshold, % at 10 µM;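 active = fluorescence ratio rising 3 SD or more over the vehicle control mean in both replicates, plus primary screen hit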;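 note: peak minus minimum thallium fluorescence divided by baseline after K/Tl stimulus; 0% = vehicle mean plus 3 SD and 100% = vehicle minus unstimulated blank difference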
Kir2-1 sel – mouse Kir2.1 off-target activity of KCNQ2 potentiators; shares compounds with KCNQ2 enhance; HEK293 Kir2.1, FluxOR thallium flux fluorescence; activity over 3SD threshold, % at 10 µM; hit rate 2% among 1,200; AID 2345;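 active = fluorescence ratio rise of at least 3 SD above the vehicle-control mean, seen in both replicates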;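 note: 0% = vehicle mean plus 3 SD and 100% = vehicle minus no-stimulus blank window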
KCNQ2 W236L pot – KCNQ2 potentiators acting on retigabine-insensitive rat KCNQ2 W236L mutant | CHO KCNQ2-W236L, automated patch clamp current | current increase over 3SD of negative controls (%), hits give high values, % at 25 µM | hit rate 10% among 940 | shares compounds with KCNQ2 enhance;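 active = current increase at least 3 SD of the untreated controls above them in both duplicate recordings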
Target sequence (O88943 whole entry W236L, looked up): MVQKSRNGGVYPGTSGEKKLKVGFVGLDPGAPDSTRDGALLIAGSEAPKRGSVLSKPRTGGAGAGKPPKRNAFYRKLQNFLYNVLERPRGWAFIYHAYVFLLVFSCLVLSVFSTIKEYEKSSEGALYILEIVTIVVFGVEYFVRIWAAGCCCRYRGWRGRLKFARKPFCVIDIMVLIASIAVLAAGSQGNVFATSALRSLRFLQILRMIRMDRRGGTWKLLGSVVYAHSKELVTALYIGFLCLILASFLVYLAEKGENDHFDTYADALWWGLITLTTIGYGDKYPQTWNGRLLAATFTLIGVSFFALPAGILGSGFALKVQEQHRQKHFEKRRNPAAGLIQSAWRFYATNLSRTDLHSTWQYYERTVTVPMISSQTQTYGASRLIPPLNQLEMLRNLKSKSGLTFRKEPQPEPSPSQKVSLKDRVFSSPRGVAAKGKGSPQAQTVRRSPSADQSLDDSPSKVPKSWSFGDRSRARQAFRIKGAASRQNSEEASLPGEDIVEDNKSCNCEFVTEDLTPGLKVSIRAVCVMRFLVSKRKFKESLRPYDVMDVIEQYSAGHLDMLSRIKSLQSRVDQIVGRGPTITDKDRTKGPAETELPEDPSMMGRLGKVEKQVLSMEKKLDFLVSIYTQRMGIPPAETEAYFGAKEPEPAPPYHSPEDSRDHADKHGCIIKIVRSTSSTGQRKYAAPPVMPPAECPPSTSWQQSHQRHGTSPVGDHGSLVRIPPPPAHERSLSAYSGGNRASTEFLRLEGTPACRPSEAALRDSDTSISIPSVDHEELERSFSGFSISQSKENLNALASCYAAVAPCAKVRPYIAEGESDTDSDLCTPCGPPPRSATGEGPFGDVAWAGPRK
* marks the source's active call; other numbers are inactive results; i = inactive; / = no result shown. Compounds with a hit are over-represented: about 1.6% of the library has one in this group of screens.

SMILES	KCNQ2 block	KCNQ2 enhance	Kir21 confirm	HEK293 Tl flux	others
O=C(OCC(=O)N1CCN(S(=O)(=O)c2ccc(Cl)cc2)CC1)c1cccc(OC(F)F)c1	i	11.1*	i	i	CHO-K1 ctr=-7.9;KCNQ1 pot spec=-16.4;KCNQ2 pot conf=12.5*;Kir2-1 sel=-29.4;KCNQ2 W236L pot=i
O=C1CC(=C(c2ccccc2)c2ccccc2)C(=O)N1CCCN1CCN(c2cccc(Cl)c2)CC1	i	/	/	/
CN(C)S(=O)(=O)Nc1cccc(NC(=O)CC23CC4CC(CC(C4)C2)C3)c1	i	7.85*	i	i	CHO-K1 ctr=7.1*;KCNQ1 pot spec=6.3*;KCNQ2 pot conf=-6.8;Kir2-1 sel=-29.5;KCNQ2 W236L pot=i
COc1ccc(NC(=O)C2=C(C)Nc3nc(CCCO)nn3C2c2ccc(OC)c(OC)c2)cc1 (stereo not given)	i	/	/	/
O=C(CSc1nc2ccccc2s1)N1c2ccccc2Sc2ccc(Cl)cc21	i	/	/	/
COc1ccc(C(=O)NCCCN=C2NS(=O)(=O)c3ccccc32)cc1	i	1.09	/	/
CC(C)c1nc(SCC(=O)N2CCCCCC2)c2c(=O)n(C)c(=O)n(C)c2n1	i	17*	i	i	CHO-K1 ctr=6.8*;KCNQ1 pot spec=-11.4;KCNQ2 pot conf=53.5*;Kir2-1 sel=-20.3;KCNQ2 W236L pot=i
COC(=O)CSC1=NS(=O)(=O)c2ccccc21	-7.87*	-7.87	58.0%*	i
CCOc1ccc(S(=O)(=O)N2CCCC(C(=O)N3CCCC3)C2)cc1 (stereo not given)	i	/	/	/
CCOc1ccc2[nH]c(=O)c(CN(Cc3cccs3)C(CC)c3nnnn3C(C)(C)CC)cc2c1 (stereo not given)	i	/	/	/
CCOC(=O)c1cc(S(=O)(=O)N2CCC(C)CC2)cn1C	i	/	/	/
Cc1ccc(NC(=S)N2CCN(S(=O)(=O)c3ccc(F)cc3)CC2)cc1	i	/	/	/
C/C(=C\C(=O)c1ccccc1)NNC(=O)c1ccc(Cl)cc1	i	17.6*	i	i	CHO-K1 ctr=-14.0;KCNQ1 pot spec=-14.4;KCNQ2 pot conf=-5.0;Kir2-1 sel=-45.3;KCNQ2 W236L pot=i
CC(=O)c1ccc(C(=O)N2CCC(n3nccc3NC(=O)C3CC3)CC2)cc1	i	/	/	/
CCOC(=O)NC(=S)Nc1ccc(C(C)(C)C)cc1	i	10.2*	i	i	CHO-K1 ctr=-10.8;KCNQ1 pot spec=-13.2;KCNQ2 pot conf=26.3*;Kir2-1 sel=-36.7;KCNQ2 W236L pot=i
CCCCCCCCn1c2c(c(=N)c3ccccc31)CCC2	-5.74*	-5.74	13.5%*	i
CCn1c(NC(=O)/C=C/c2ccc(F)cc2)nc2ccccc21	i	/	/	/
Cc1ccc(NC(=O)C(Cc2ccccc2)n2cccc2)cc1 (stereo not given)	i	/	/	/
C#CCNC(=O)C1=C[C@@H](c2ccc(Br)cc2)C[C@@H](OCc2ccc(CO)cc2)O1	i	/	/	/
Cc1cccn2c(CNCCc3ccco3)c(C(=O)N3CCOCC3)nc12	i	0.51	/	/
Cc1ccc(-c2nnc(SCC(=O)Nc3ccccc3N3CCOCC3)o2)cc1	i	/	/	/
O=C(O)Cn1c(=O)c2c3c(sc2n(Cc2ccc(F)cc2)c1=O)CCCC3	i	/	/	/
O=C(Nc1ccccc1)N1CCc2ccccc21	i	/	/	/
CC(=O)COC(=O)C1=NN(c2ccccc2)C(=O)CC1	i	/	/	/
CCN(CC(=O)Nc1ccc(N2CCOCC2)cc1)C(=O)COc1ccccc1OC	i	2.24	/	/
SMILES	KCNQ2 block	KCNQ2 enhance	Kir21 confirm	HEK293 Tl flux	others
CC(C)(C)n1nnnc1C(c1cccnc1)N(Cc1ccccc1)Cc1cccs1 (stereo not given)	i	/	/	/
O=C(c1c[nH]c2ccccc2c1=O)N1CCCCCC1	i	/	/	/
O=C(Cc1ccc(F)cc1)Nc1ccccc1N1CCCC1	i	10.8*	59.0%*	i	CHO-K1 ctr=2.5*;KCNQ1 pot spec=-9.5;KCNQ2 pot conf=48.4*;Kir2-1 sel=-81.4;KCNQ2 W236L pot=i
O=C(c1c(F)cccc1F)N1CCCc2ccccc21	i	/	/	/
N#Cc1c(NCCCO)nc(-c2ccco2)c2c1CCCC2	i	0.3	/	/
Cc1ccc(S(=O)(=O)N(C)c2nc3ccccc3[nH]c2=S)cc1	i	5.57*	i	154.0%*	CHO-K1 ctr=-26.0;KCNQ1 pot spec=-6.3;KCNQ2 pot conf=-3.3;Kir2-1 sel=-34.7
CCOC(=O)N1CCN(C(=O)COc2ccc3ccccc3c2Br)CC1	i	8.69*	i	i	CHO-K1 ctr=13.1*;KCNQ1 pot spec=17.8*;KCNQ2 pot conf=11.4*;Kir2-1 sel=-30.4;KCNQ2 W236L pot=i
COc1ccc(-c2nc3cc(C)ccn3c2NCc2ccc3c(c2)OCO3)cc1	i	/	/	/
CCc1nc(SCC(=O)N2CCCCCC2)c2c(=O)n(C)c(=O)n(C)c2n1	i	5.51*	i	i	CHO-K1 ctr=-16.0;KCNQ1 pot spec=5.9*;KCNQ2 pot conf=34.7*;Kir2-1 sel=-48.9;KCNQ2 W236L pot=i
Cn1ncc2c(O/N=C(\N)c3ccc(C(F)(F)F)cc3)ncnc21	i	5.95*	i	i	CHO-K1 ctr=20.4*;KCNQ1 pot spec=5.7*;KCNQ2 pot conf=-5.1;Kir2-1 sel=-18.2
CCN(Cc1ccc(OC)c(COC)c1)CC1CCCN(CCc2cccc(F)c2)C1 (stereo not given)	i	/	/	/
COCCOCCn1c(/C=C/c2ccccc2)nc2ccccc21	i	/	/	/
O=C(CN(C(=O)CNC(=O)c1ccco1)c1cccc(F)c1)NC1CCCCC1	i	/	/	/
Cc1cnc(C(=O)OCC(=O)c2ccc[nH]2)cn1	i	/	/	/
CCN(CC)S(=O)(=O)c1cccc(C(=O)Nc2cc(C)on2)c1	i	/	/	/
Brc1cccc(OCCCNC2CCCC2)c1	i	1.51	/	/
Clc1ccc(-c2cc(C3CCNCC3)[nH]n2)cc1	i	/	38.5%*	i
CCCCOc1ccc(Br)cc1CSC(=N)N	i	0.15	20.0%*	i
COc1ccc2nc3oc(C(=O)N4CCN(c5cccc(C(F)(F)F)c5)CC4)cc3cc2c1	i	/	/	/
COCCCNC(=O)CCN1N=C(c2ccccc2)CCC1=O	i	0.33	/	/
CC(NC(=O)/C(C#N)=C/c1ccco1)c1ccccc1 (stereo not given)	i	/	/	/
CN(CC(=O)Nc1ccc(F)cc1)C(=O)COC(=O)C1CCN(c2ccc(C(F)(F)F)cn2)CC1	i	13.1*	i	i	CHO-K1 ctr=79.3*;KCNQ1 pot spec=-16.5;KCNQ2 pot conf=17.6*;Kir2-1 sel=-33.5;KCNQ2 W236L pot=i
C=CCn1c(Cc2cccs2)nnc1SC/C=C/c1ccccc1	i	/	31.0%*	i
Cc1nn(CC2CC2)c(=O)n1-c1ccc(Oc2ccccc2)cc1	i	4.46	/	/
O=C(NNC1=C(C(=O)C(F)(F)F)CCC1)c1cccc(O)c1	i	4.4	/	/
CC(=O)Nc1ccc(NC(=O)C(C)Oc2ccc(Cl)cc2Cl)cc1 (stereo not given)	i	0.1	/	/

Assay outcomes as filed in PubChem BioAssay.
